The text below walks through data of article PMC11006913.

Assay in all cases: PBM; 200 nM protein, PBS
What all share (conditions): dsDNA, one strand shown

Test [1] deals with HOXB6 (Homo sapiens, UniProt P17509 132-218, K202E).
Test [2] deals with T1, NKX2-6 (Homo sapiens, UniProt A6NCS4 118-204).
T1 sequence: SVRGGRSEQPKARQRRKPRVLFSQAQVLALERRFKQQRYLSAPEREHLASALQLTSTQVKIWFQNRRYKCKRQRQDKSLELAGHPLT

Test [3] concerns the target T2, NKX2-6 (Homo sapiens, UniProt A6NCS4 118-204, F151L).
T2 sequence: T1 sequence with F34L

Test [4] concerns the target HOXB6 (Homo sapiens, UniProt P17509 132-218).
Test [5] has as its target T3, NKX2-6 (Homo sapiens, UniProt A6NCS4 118-204, R150C).
T3 sequence: T1 sequence with R33C

The target in test [6] is T4, SIX6 (Homo sapiens, UniProt O95475 114-200, L143M).
T4 sequence: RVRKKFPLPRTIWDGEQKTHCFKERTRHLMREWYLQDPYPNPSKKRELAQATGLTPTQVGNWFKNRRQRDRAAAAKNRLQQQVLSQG

The target in test [7] is HOXA2 (Homo sapiens, UniProt O43364 129-215, R185T).
HOXA2 (Homo sapiens, UniProt O43364 129-215, R185T), sequence (O43364 129-215 R185T): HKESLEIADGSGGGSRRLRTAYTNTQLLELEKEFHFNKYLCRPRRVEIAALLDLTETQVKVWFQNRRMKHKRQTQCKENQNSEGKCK
Test [8] deals with HOXD13 (Homo sapiens, UniProt P35453 263-343, T313R).
HOXD13 (Homo sapiens, UniProt P35453 263-343, T313R), sequence (P35453 263-343 T313R): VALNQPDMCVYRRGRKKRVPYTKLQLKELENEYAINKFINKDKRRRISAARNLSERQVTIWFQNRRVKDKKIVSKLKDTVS
Test [9] concerns the target HOXA2 (Homo sapiens, UniProt O43364 129-215, R185K).
The target of test [10] is HOXD13 (Homo sapiens, UniProt P35453 263-343).
HOXD13 (Homo sapiens, UniProt P35453 263-343), sequence (P35453 263-343): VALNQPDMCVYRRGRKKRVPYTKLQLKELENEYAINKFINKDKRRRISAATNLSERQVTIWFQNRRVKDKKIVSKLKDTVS
The target in test [11] is HOXD13 (Homo sapiens, UniProt P35453 263-343, T313A).
HOXD13 (Homo sapiens, UniProt P35453 263-343, T313A), sequence (P35453 263-343 T313A): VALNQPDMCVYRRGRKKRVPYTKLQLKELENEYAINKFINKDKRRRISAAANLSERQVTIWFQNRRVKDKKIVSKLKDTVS
The target in test [12] is HOXA2 (Homo sapiens, UniProt O43364 129-215, Y150S).
HOXA2 (Homo sapiens, UniProt O43364 129-215, Y150S), sequence (O43364 129-215 Y150S): as the sequence (O43364 129-215 R185T) above, with Y22S, T57R counted along it
In test [13] the target is HOXA2 (Homo sapiens, UniProt O43364 129-215).
HOXA2 (Homo sapiens, UniProt O43364 129-215), sequence (O43364 129-215): as the sequence (O43364 129-215 R185T) above, with T57R counted along it
Test [14] concerns the target T5, SIX6 (Homo sapiens, UniProt O95475 114-200, L143I).
T5 sequence: T4 sequence with M30I

Substitutions are numbered along the chain they refer to.

HOXB6 (Homo sapiens, UniProt P17509 132-218, K202E), sequence (P17509 132-218 K202E): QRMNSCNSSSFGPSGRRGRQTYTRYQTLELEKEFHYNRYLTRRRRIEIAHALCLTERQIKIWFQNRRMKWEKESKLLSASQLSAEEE
HOXB6 (Homo sapiens, UniProt P17509 132-218), sequence (P17509 132-218): as the sequence (P17509 132-218 K202E) above, with E71K counted along it
HOXA2 (Homo sapiens, UniProt O43364 129-215, R185K), sequence (O43364 129-215 R185K): as the sequence (O43364 129-215 R185T) above, with T57K counted along it

Turning to GGACCCCC, the binding signal is 8.73 upbm affinity estimate (log intensity, higher = more binding, comparable within an allelic series) in test [1]; 9.37 upbm affinity estimate (log intensity, higher = more binding, comparable within an allelic series) in test [2]; 8.99 upbm affinity estimate (log intensity, higher = more binding, comparable within an allelic series) in test [3]; 8.68 upbm affinity estimate (log intensity, higher = more binding, comparable within an allelic series) in test [4].

Consider AACTACTT, for which the binding signal in test [1] was 9.54 upbm affinity estimate (log intensity, higher = more binding, comparable within an allelic series); in [5], 11.2 upbm affinity estimate (log intensity, higher = more binding, comparable within an allelic series); in test [4], 10.1 upbm affinity estimate (log intensity, higher = more binding, comparable within an allelic series).

Turning to ATAGTATC, the binding signal in [6] is 11 upbm affinity estimate (log intensity, higher = more binding, comparable within an allelic series).

With AGATATCC, the binding signal in [6] was 10.9 upbm affinity estimate (log intensity, higher = more binding, comparable within an allelic series).

Turning to CGGAGGCC, the binding signal in test [1] was 8.93 upbm affinity estimate (log intensity, higher = more binding, comparable within an allelic series); in [7], 7.34 upbm affinity estimate (log intensity, higher = more binding, comparable within an allelic series); in test [8], 9.47 upbm affinity estimate (log intensity, higher = more binding, comparable within an allelic series); in test [9], 10.1 upbm affinity estimate (log intensity, higher = more binding, comparable within an allelic series); in test [10] it was 9.47 upbm affinity estimate (log intensity, higher = more binding, comparable within an allelic series); in test [11] it was 9.66 upbm affinity estimate (log intensity, higher = more binding, comparable within an allelic series). The binding signal in [12] is 10.3 upbm affinity estimate (log intensity, higher = more binding, comparable within an allelic series); in test [13], 7.12 upbm affinity estimate (log intensity, higher = more binding, comparable within an allelic series); in [4] it was 8.97 upbm affinity estimate (log intensity, higher = more binding, comparable within an allelic series).

GATACATC: the binding signal in test [14] was 10.4 upbm affinity estimate (log intensity, higher = more binding, comparable within an allelic series).

Take ATCTGATC: the binding signal in test [6] is 11 upbm affinity estimate (log intensity, higher = more binding, comparable within an allelic series); in test [14] it was 10.4 upbm affinity estimate (log intensity, higher = more binding, comparable within an allelic series).

Regarding ATCATGAT, in [14], the binding signal was 10.4 upbm affinity estimate (log intensity, higher = more binding, comparable within an allelic series).

On to AGCCTTGC, for which the binding signal in test [1] was 9.12 upbm affinity estimate (log intensity, higher = more binding, comparable within an allelic series); in [7] it was 7.13 upbm affinity estimate (log intensity, higher = more binding, comparable within an allelic series); in [9] it was 10.3 upbm affinity estimate (log intensity, higher = more binding, comparable within an allelic series); in test [12] it was 10.6 upbm affinity estimate (log intensity, higher = more binding, comparable within an allelic series); in [13], 7.12 upbm affinity estimate (log intensity, higher = more binding, comparable within an allelic series); in [4], 8.94 upbm affinity estimate (log intensity, higher = more binding, comparable within an allelic series).

For ACATTAAC, the binding signal in test [1] was 10 upbm affinity estimate (log intensity, higher = more binding, comparable within an allelic series).

Turning to ACCGTTAA, the binding signal is 9.66 upbm affinity estimate (log intensity, higher = more binding, comparable within an allelic series) in test [1] and 10.6 upbm affinity estimate (log intensity, higher = more binding, comparable within an allelic series) in test [4].

For the sequence CAACATAA, the binding signal in test [1] is 9.7 upbm affinity estimate (log intensity, higher = more binding, comparable within an allelic series); in [4], 10.4 upbm affinity estimate (log intensity, higher = more binding, comparable within an allelic series).

For TGACTTAA, the binding signal in [1] was 9.69 upbm affinity estimate (log intensity, higher = more binding, comparable within an allelic series); in test [4] it was 10.5 upbm affinity estimate (log intensity, higher = more binding, comparable within an allelic series).

AGTTATTG: the binding signal in test [1] is 9.58 upbm affinity estimate (log intensity, higher = more binding, comparable within an allelic series); in test [4] it was 10.6 upbm affinity estimate (log intensity, higher = more binding, comparable within an allelic series).

On to GGCAGCAC, for which the binding signal in test [1] is 9.12 upbm affinity estimate (log intensity, higher = more binding, comparable within an allelic series); in test [4] it was 9.12 upbm affinity estimate (log intensity, higher = more binding, comparable within an allelic series).

As for AGTCGCCC, the binding signal is 8.98 upbm affinity estimate (log intensity, higher = more binding, comparable within an allelic series) in [1] and 9.09 upbm affinity estimate (log intensity, higher = more binding, comparable within an allelic series) in [4].

As for AATTTCGG, the binding signal in test [1] is 9.51 upbm affinity estimate (log intensity, higher = more binding, comparable within an allelic series); in test [4], 10.2 upbm affinity estimate (log intensity, higher = more binding, comparable within an allelic series).

As for CCCGGTAG, the binding signal in [1] is 9.07 upbm affinity estimate (log intensity, higher = more binding, comparable within an allelic series); in test [4], 9.12 upbm affinity estimate (log intensity, higher = more binding, comparable within an allelic series).

Consider GAGGGGCA, for which the binding signal is 9.15 upbm affinity estimate (log intensity, higher = more binding, comparable within an allelic series) in [1] and 9.24 upbm affinity estimate (log intensity, higher = more binding, comparable within an allelic series) in test [4].

As to CAAAATGG, the binding signal in test [1] was 9.63 upbm affinity estimate (log intensity, higher = more binding, comparable within an allelic series); in test [4], 10.4 upbm affinity estimate (log intensity, higher = more binding, comparable within an allelic series).

With AAATGGTC, the binding signal in test [1] was 9.65 upbm affinity estimate (log intensity, higher = more binding, comparable within an allelic series); in test [4] it was 10.6 upbm affinity estimate (log intensity, higher = more binding, comparable within an allelic series).

For the sequence GGCTCGAC, the binding signal is 9.13 upbm affinity estimate (log intensity, higher = more binding, comparable within an allelic series) in test [1] and 8.81 upbm affinity estimate (log intensity, higher = more binding, comparable within an allelic series) in test [4].

Regarding CCCTGGGA, the binding signal is 8.98 upbm affinity estimate (log intensity, higher = more binding, comparable within an allelic series) in test [1] and 8.98 upbm affinity estimate (log intensity, higher = more binding, comparable within an allelic series) in test [4].

On to AAGGGAGC, for which the binding signal in [1] was 9.01 upbm affinity estimate (log intensity, higher = more binding, comparable within an allelic series); in test [4], 8.99 upbm affinity estimate (log intensity, higher = more binding, comparable within an allelic series).

Regarding CATTAGGC, the binding signal in [1] was 9.37 upbm affinity estimate (log intensity, higher = more binding, comparable within an allelic series); in test [4], 10.4 upbm affinity estimate (log intensity, higher = more binding, comparable within an allelic series).

In the case of CCTCGGAC, the binding signal in test [1] is 9.1 upbm affinity estimate (log intensity, higher = more binding, comparable within an allelic series); in test [4], 8.96 upbm affinity estimate (log intensity, higher = more binding, comparable within an allelic series).

In the case of GATGCCCC, the binding signal in test [1] was 9.11 upbm affinity estimate (log intensity, higher = more binding, comparable within an allelic series); in test [4] it was 8.96 upbm affinity estimate (log intensity, higher = more binding, comparable within an allelic series).

In the case of GCCCCGCA, the binding signal in [1] is 9.01 upbm affinity estimate (log intensity, higher = more binding, comparable within an allelic series); in [4] it was 9.08 upbm affinity estimate (log intensity, higher = more binding, comparable within an allelic series).

On to GAGAGGGC, for which the binding signal in [1] is 8.82 upbm affinity estimate (log intensity, higher = more binding, comparable within an allelic series); in test [4], 8.79 upbm affinity estimate (log intensity, higher = more binding, comparable within an allelic series).

Turning to CCGGGGCA, the binding signal in test [1] was 8.98 upbm affinity estimate (log intensity, higher = more binding, comparable within an allelic series); in [4], 8.98 upbm affinity estimate (log intensity, higher = more binding, comparable within an allelic series).
